Laboratory results: the supplement of paper PMC11732987, “Enantioselective OTUD7B fragment discovery through chemoproteomics screening and high-throughput optimisation” (Communications Chemistry, 2025)

Tests used:
Test in all cases: log2 ratio of Biotin-Ahx-Ub-VS probe labelling (fragment/DMSO); higher = less target engagement (more negative = stronger competition), active = hit call of the paper (q ≤ 0.05, log2 ratio ≤ -1)
Settings in all cases: compound concentration: 200 uM; treatment time: 3 h
USP19 = target: T1, USP19 (UniProt O94966)
T1 sequence (whole entry): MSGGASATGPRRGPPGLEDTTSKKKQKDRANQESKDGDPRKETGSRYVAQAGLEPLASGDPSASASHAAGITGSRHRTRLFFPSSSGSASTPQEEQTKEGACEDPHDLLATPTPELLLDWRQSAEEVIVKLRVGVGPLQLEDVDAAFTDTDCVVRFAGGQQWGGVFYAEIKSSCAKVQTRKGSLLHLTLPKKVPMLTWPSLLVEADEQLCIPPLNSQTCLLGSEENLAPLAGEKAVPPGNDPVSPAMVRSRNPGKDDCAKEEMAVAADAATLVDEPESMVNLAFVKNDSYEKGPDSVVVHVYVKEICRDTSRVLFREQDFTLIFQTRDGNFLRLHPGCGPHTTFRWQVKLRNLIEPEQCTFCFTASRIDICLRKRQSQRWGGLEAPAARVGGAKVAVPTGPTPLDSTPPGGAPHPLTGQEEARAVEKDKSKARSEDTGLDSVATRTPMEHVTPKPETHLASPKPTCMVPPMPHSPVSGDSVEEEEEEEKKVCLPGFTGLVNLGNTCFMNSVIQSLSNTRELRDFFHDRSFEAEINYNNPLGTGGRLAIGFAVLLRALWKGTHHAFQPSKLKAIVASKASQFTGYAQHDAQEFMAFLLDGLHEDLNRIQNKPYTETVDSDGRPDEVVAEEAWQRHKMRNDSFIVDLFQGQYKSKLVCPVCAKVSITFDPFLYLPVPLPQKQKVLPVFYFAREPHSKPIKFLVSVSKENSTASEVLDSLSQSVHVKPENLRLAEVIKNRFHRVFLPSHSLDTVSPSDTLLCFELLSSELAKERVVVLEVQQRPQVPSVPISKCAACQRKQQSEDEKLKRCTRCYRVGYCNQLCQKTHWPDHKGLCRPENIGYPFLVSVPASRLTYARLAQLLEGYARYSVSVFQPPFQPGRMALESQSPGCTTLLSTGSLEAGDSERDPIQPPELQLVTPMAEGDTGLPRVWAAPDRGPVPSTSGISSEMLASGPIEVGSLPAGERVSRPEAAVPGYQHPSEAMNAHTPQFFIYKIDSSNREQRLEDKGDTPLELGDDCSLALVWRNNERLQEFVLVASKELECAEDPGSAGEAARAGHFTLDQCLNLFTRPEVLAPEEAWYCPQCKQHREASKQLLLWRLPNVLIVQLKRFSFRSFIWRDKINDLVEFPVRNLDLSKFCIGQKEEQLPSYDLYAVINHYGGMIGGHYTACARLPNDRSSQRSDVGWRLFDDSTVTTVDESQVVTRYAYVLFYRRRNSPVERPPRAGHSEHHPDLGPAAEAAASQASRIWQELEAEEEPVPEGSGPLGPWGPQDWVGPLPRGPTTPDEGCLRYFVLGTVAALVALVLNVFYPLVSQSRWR
In short: (§1)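 Triplicate samples of HEK293T lysate, 495 µg each, received fragment at 200 µM or vehicle for 3 h, followed by Biotin-Ahx-Ub-VS (0.5 µM final) for 1 h. After NeutrAvidin enrichment of labelled DUBs and LysC/trypsin digestion, peptides were run by diaPASEF LC-MS/MS. The values are average log2 fragment/vehicle ratios from global-median-normalised Spectronaut label-free quantities, tested by unpaired t-test on proteins having ≥2 unique peptides.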

USP22 = target: T2, USP22 (UniProt Q9UPT9)
T2 sequence (whole entry): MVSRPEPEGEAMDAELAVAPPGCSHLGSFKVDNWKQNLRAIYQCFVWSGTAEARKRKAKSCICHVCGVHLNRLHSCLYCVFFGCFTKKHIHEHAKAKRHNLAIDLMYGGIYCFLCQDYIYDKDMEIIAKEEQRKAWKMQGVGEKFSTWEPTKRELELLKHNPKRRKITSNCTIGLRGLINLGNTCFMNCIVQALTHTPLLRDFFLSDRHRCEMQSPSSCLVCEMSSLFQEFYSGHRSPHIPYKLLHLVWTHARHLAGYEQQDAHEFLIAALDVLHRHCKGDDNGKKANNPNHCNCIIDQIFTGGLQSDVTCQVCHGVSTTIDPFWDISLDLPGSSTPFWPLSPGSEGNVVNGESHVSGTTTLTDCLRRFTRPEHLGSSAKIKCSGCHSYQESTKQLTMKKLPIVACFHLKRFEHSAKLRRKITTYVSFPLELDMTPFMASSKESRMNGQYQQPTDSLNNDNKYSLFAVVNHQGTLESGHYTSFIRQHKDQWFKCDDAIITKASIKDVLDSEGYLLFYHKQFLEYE
In short: as §1

USP24 = USP24 (UniProt Q9UPU5)
Chain of USP24 (Q9UPU5 whole entry): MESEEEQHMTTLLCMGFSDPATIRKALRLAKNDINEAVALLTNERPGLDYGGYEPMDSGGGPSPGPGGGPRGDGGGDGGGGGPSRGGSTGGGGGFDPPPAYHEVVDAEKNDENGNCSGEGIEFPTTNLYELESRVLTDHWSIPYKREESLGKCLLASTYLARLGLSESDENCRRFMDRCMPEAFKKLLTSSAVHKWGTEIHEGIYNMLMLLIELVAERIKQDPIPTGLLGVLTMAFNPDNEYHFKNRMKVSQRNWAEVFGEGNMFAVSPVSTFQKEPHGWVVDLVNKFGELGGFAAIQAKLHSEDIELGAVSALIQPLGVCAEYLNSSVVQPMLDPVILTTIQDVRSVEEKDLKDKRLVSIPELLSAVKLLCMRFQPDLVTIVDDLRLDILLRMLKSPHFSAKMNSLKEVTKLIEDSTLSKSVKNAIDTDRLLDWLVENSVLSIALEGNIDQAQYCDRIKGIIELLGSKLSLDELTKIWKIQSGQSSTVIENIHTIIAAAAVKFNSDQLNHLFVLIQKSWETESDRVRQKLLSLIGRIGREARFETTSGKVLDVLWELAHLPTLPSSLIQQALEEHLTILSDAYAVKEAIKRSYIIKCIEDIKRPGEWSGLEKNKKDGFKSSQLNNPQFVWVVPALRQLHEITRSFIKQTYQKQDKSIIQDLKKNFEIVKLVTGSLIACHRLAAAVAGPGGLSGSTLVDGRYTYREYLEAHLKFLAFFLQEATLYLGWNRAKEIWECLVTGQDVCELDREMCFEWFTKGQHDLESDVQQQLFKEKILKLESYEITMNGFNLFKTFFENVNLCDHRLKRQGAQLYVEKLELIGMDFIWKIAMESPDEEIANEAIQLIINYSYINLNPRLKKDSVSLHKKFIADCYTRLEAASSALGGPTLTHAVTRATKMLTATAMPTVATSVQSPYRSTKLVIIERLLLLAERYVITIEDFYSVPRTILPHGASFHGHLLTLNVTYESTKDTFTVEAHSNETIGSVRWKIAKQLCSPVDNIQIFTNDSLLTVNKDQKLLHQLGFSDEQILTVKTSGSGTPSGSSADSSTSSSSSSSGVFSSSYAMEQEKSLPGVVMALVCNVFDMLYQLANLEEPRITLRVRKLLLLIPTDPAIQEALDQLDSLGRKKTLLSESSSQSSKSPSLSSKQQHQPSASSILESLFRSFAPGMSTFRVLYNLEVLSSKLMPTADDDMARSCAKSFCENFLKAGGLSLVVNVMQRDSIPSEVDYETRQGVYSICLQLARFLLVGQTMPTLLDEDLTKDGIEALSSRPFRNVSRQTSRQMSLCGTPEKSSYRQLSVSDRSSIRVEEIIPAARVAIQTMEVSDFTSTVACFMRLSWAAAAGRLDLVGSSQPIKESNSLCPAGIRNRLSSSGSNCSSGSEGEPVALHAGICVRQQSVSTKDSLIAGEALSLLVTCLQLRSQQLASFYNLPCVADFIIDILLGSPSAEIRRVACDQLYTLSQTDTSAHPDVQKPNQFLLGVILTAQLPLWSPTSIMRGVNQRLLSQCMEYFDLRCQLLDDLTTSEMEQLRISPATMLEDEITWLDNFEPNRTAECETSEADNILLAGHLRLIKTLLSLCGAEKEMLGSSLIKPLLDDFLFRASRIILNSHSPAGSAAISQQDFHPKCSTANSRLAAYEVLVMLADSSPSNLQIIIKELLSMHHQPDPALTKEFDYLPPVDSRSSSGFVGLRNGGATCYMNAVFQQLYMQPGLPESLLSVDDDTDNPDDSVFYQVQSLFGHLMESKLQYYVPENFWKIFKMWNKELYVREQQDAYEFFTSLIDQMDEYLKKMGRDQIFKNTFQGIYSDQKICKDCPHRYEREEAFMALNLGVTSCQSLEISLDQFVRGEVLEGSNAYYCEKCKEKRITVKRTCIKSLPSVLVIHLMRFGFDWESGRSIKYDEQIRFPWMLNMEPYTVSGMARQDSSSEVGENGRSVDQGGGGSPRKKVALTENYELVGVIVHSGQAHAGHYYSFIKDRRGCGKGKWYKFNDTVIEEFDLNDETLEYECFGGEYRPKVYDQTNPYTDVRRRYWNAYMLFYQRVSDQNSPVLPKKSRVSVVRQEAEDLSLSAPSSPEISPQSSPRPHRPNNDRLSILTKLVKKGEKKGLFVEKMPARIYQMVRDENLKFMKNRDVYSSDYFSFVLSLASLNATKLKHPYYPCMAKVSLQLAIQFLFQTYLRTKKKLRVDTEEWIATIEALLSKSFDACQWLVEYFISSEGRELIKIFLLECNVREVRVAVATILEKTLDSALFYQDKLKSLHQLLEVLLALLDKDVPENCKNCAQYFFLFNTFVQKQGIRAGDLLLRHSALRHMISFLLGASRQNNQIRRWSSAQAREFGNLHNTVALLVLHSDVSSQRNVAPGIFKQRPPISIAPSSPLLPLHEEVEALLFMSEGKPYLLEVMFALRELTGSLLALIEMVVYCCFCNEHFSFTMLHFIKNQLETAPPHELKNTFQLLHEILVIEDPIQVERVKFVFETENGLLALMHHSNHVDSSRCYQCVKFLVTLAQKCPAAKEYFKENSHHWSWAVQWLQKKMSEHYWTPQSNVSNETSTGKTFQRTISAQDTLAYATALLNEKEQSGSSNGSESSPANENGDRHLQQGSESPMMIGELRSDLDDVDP
In short: as §1

USP25 = target: T3, USP25 (UniProt Q9UHP3)
T3 sequence (whole entry): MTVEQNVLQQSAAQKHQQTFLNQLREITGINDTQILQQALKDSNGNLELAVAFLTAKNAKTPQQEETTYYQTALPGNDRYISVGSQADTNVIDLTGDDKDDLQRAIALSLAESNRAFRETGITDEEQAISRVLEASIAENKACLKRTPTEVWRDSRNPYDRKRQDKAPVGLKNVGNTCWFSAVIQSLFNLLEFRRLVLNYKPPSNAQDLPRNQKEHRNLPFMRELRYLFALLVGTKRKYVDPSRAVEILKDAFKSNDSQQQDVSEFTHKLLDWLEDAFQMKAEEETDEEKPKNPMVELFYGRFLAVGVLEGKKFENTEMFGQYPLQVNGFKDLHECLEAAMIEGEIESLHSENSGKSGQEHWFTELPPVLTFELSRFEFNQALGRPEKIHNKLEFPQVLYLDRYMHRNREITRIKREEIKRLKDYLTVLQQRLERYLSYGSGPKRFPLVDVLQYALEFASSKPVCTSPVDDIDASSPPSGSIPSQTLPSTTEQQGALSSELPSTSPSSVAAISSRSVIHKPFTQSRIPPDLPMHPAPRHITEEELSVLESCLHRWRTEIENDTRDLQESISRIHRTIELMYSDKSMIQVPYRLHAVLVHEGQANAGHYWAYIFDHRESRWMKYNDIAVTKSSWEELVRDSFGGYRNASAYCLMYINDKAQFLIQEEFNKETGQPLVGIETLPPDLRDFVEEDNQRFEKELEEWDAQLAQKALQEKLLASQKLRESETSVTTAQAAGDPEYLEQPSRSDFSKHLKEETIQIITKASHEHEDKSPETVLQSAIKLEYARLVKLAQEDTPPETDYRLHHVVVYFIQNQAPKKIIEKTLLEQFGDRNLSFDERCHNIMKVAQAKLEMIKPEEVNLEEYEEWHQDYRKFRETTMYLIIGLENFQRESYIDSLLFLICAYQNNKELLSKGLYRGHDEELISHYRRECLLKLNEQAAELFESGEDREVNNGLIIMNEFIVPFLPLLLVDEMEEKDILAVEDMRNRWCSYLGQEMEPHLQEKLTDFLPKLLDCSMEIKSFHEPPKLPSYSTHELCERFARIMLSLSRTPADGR
In short: as §1

USP28 = target: T4, USP28 (UniProt Q96RU2)
T4 sequence (whole entry): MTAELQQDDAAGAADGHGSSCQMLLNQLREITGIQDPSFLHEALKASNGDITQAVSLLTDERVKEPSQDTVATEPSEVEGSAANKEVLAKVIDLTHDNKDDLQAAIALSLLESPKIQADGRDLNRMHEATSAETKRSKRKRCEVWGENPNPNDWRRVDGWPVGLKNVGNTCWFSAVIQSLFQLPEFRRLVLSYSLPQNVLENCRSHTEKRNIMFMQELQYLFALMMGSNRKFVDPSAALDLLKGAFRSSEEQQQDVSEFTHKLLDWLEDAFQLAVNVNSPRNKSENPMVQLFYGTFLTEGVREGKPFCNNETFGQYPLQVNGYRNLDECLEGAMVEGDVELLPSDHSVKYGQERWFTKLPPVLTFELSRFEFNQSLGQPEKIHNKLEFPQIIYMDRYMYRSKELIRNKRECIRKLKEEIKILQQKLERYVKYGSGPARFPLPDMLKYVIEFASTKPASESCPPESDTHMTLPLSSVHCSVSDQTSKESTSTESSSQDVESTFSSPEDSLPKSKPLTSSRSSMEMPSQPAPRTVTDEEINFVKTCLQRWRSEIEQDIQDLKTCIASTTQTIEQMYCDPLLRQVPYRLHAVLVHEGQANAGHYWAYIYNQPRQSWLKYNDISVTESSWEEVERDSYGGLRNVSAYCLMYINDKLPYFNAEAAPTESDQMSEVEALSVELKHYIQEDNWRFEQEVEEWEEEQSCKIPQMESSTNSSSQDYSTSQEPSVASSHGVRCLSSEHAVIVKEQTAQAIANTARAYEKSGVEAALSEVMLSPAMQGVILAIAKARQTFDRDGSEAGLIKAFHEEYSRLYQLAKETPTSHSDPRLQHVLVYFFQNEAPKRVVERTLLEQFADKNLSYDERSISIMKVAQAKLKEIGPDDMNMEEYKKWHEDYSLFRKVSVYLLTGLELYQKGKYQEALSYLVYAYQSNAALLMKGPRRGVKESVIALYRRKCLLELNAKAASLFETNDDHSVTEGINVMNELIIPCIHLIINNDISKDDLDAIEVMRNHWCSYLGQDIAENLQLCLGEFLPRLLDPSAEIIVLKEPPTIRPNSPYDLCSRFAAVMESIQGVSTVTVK
In short: as §1

Measured: log2 ratio of Biotin-Ahx-Ub-VS probe labelling

COCC[C@@H](NC(=O)CCl)c1ccccc1
inactive: USP19 -0.0952 | USP22 0.104 | USP24 -0.153 | USP25 -0.293 | USP28 -0.388
